High-throughput results from PubChem.
A selection: hits, their analogues and other compounds. The true share with any hit is near 17%.
TDP1 block = TDP1 (human) enzyme inhibition; recombinant TDP1, AlphaScreen DNA substrate cleavage; AID 485290; Potency, µM (series often up to 130 µM), for inactives: at the highest dose activity change, negative = inhibition, most hits filed as inhibitors; actives 0.28% (n = 350,000); also: % is scaled to controls: 0 for no effect and ±100 for the full control effect; nearly all actives have a fitted effect of over 40% in size
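AlphaScreen read-out: signal falls as enzyme removes the 3' tyrosine-FITC from a 5'-biotinylated DNA oligo (15 nM, 5 min, RT). Enzyme was E. coli-made recombinant Tdp1 at 1 nM, exposed to compound for 15 min beforehand; beads 10 ug/ml, 10 min.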
ClpP mod = qHTS Assay for Activators of ClpP; Potency, µM (top dose mostly 57.5 µM), for inactives: top-dose activity change, negative = active; purified B. subtilis ClpP, FRET peptide cleavage, 20 min; AID 651965, 2013; actives 1.9% (n = 340,000); active = well fitted falling curve with a large enough effect; inconclusive = small, poorly fitted or top-dose-only effect; inactive = no such curve, though single readings can be large or run the other way; also: the source files actives as falling curves though it sought activators and does not explain the sign; nearly all actives have a fitted effect of over 65% in size
Target sequence (P80244 whole entry, looked up): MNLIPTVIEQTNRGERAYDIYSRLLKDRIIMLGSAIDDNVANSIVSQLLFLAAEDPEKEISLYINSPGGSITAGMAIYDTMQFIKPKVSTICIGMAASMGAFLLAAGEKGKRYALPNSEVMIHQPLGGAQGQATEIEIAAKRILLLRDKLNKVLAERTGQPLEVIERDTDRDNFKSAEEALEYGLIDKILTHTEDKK
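Buffer: 100 mM Tris/HCl pH8, 100 mM KCl, 0.05% low protease BSA, 2.5% glycerol, 0.01% Tween-20. ClpP 10 microg/mL final; 20 min RT; delta FRET normalized to ADEP and DMSO controls.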
TDP1 cell noCPT = qHTS for Inhibitors of human tyrosyl-DNA phosphodiesterase 1 (TDP1): qHTS in cells in absence of CPT; actives 15% (n = 420,000); DT40 Tdp1-/- hTDP1 cells, no CPT, ATP luminescence, 48 h; Potency, µM (top dose mostly 46.2 µM), inactives show top-dose activity change, negative = growth inhibition, usual class: inhibitors; also: % is scaled to controls: 0 for no effect and ±100 for the full control effect; nearly all actives have a fitted effect of over 55% in size
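Stably hTDP1-transfected Tdp1-null chicken DT40 cells were treated with library compounds minus camptothecin and grown for at least 48 hr at 37 °C, after which cellular ATP was quantified by luminescence.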
DT40 TDP1 CPT = DT40-hTDP1 cell growth loss with CPT; chicken DT40 Tdp1-/-;hTDP1 cells + 20 nM CPT, ATP luminescence, 48 h; AID 686979; actives 12% (n = 420,000); Potency, µM (highest dose often 46.2 µM), inactives show top-dose activity change, negative = growth inhibition, actives largely listed as inhibitors; also: % is scaled to controls: 0 for no effect and ±100 for the full control effect; nearly all actives have a fitted effect of over 55% in size
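Chicken DT40 Tdp1-/- cells complemented with human TDP1, 400 cells/well, exposed to compounds plus 20 nM camptothecin for at least 48 h at 37 C; viability read as ATP content by CellTiter-Glo luminescence.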
* hit, by the source's call; ? = inconclusive; / = no result shown; ! = not active in a repeat; [ ] = dose if it differs, or a comment. Unless noted, calls follow the shape of the dose curve; as a rule, active = well fitted curve in the direction sought with a large enough effect; inconclusive = small, poorly fitted or top-dose-only effect, or another doubt; inactive = no such curve, though single readings can be large; an effect the other way counts as inactive or inconclusive. Potency is read from the fitted curve at half-maximal effect.

SMILES	TDP1 block	ClpP mod	TDP1 cell noCPT	DT40 TDP1 CPT
CC(C)C[C@@H](CO)N1CCN(Cc2ccc([N+](=O)[O-])cc2)CCC1=O	/	2%	?	?
Cn1cnnc1SCc1ccc(C(=O)N/N=C(/CCC(=O)O)c2ccc(C(C)(C)C)cc2)cc1	/	3%	-8%	-1%
CCOC(=O)C1(CC2CC2)CCN(C(=O)c2ocnc2C)CC1	0%	0%	-23%	-17%
Cc1ccc(-n2ncc(C(=O)NCc3cccs3)c2C2CCN(C(=O)OC(C)(C)C)CC2)cc1C	6%	2%	16µM*	16µM*
CC(C)OC(=O)c1ccc(NC(=O)CSc2nc3ncccc3[nH]2)cc1	8%	-2%	13µM*	8.2µM*
CCCCOc1ccc(C2=NC(c3ccccc3)=Nc3ccc(OC)cc3N2)cc1	0%	3%	23µM*	16µM*
CC(C)(C)NC(=O)C(c1ccco1)N(C(=O)Cn1nnc(-c2ccc(F)cc2)n1)c1ccccc1 (centres undefined)	/	0%	?	?
Cc1ccc(-n2ncc(C(=O)NCCN3CCN(C)CC3)c2C2CCN(C(=O)OC(C)(C)C)CC2)cc1	5%	-3%	?	?
COc1cccc(CNC(=O)CSc2ncc(S(=O)(=O)c3ccc(C)c(Cl)c3)c(=O)[nH]2)c1	4%	0%	/	/
CC1(Cc2cc(Cl)ccc2C(F)(F)F)C(=O)Nc2ccc(-c3ccc(F)c(Cl)c3)cc21 (centres undefined)	/	-4%	?	?
O=C(Nc1ccc(C(F)(F)F)cc1)C1CCC(CNS(=O)(=O)c2cccc3nsnc23)CC1 (centres undefined)	7%	-2%	?	-30%
COc1cccc(-c2ccc3ncnc(N4CCNCC4)c3c2)c1	/	/	-29%	?
COC1=C(OC)C(=O)c2ccccc2C1=O	/	49%	8.9µM*	7.9µM*
CC(C)C(=O)N1N=C2CCCCC2C1(O)C(F)(F)F (centres undefined)	1%	0%	3%	-1%
Cc1ccc(S(=O)(=O)N2CC(O)C[C@H]2C(=O)OCC(=O)N2CCN(c3ccc(F)cc3)CC2)cc1C (some centres undefined)	/	2%	4.1µM*	10µM*
CC(C)NC(=O)N1CCC2(CC1)CCN(C(=O)c1csnn1)CC2	/	/	-4%	21%
CCN(CC)c1nc2c(c(=O)[nH]c(=O)n2C)n1CCCc1ccccc1	7%	/	10µM*	?
O=C1[C@H](Cc2ccccc2)NCCCC[C@H](c2ccc(Cl)cc2)N1Cc1ccccc1	/	-1%	16µM*!	?
COC(=O)CSc1ncc2c(n1)-c1ccccc1N(Cc1ccc(Cl)cc1)S2(=O)=O	5%	-5%	0%	-15%
CN(Cc1ccc(Cl)cc1Cl)C(=O)c1cccc(S(=O)(=O)N2CCN(c3ccccc3)CC2)c1	/	-11%	16µM*	26µM*
CCCCCCCCN1C(=O)[C@H](CC(=O)NCc2ccc(C)o2)C[C@@]2(C(=O)OC)CC(C)(C)CC=C12	/	1%	8.2µM*	12µM*
CCCOC(=O)c1c(-c2ccccc2)c(-c2ccccc2)nn(C)c1=O	7%	0%	15µM*	21µM*
O=C(/C=C\Nc1ccc(Br)cc1)c1cccnc1	5%	1%	-27%	-7%
CSc1ccc(Cl)c(C(=O)Nc2nccs2)c1	1%	0%	-3%	-9%
O=C(COc1ccccc1Cl)Nc1ccc2nc(SCC(=O)N3CCOCC3)sc2c1	-3%	30%	4.1µM*	?
SMILES	TDP1 block	ClpP mod	TDP1 cell noCPT	DT40 TDP1 CPT
COc1ccc(OC)c2c1sc(=NC(=O)C(C)C)n2C	1%	-14%	?	23µM*
CC1(Oc2ccc(-n3ccnc3)cc2)CCN(Cc2cccn2-c2nccs2)C1 (centres undefined)	/	0%	18µM*	29µM*
Cn1cc(S(=O)(=O)N2CCC(C(N)=O)CC2)c(=O)n(C)c1=O	/	0%	3%	1%
CCCCSCc1nc2nc(Cl)c(Cl)nc2[nH]1	/	7%	18µM*	16µM*
Cc1ccc(CSc2nc3nc(C)cc(C)n3n2)cc1	2%	-1%	-5%	-2%
Cc1cc(C)cc(NC(=O)[C@H](NC(=O)[C@@H]2Cc3ccccc3CN2)c2ccccc2)c1	8%	/	26µM*	?
COc1ccc(-c2ccc3c(=O)cc(-c4ccsc4)oc3c2)cn1	/	4%	?	18µM*
c1ccc2oc(-c3ccn[nH]3)cc2c1	7%	/	5%	32%
COc1ccc(N2CCN(C(=O)c3nn(C)c4c3CSc3ccccc3-4)CC2)cc1	6%	-7%	?	-109%
CCOc1cc(-c2c(C#N)c(N)nc3c2CCCC3)ccc1O	6%	12%	21µM*	?
O=C(Nc1ccc(F)cc1)Nc1ccc2snnc2c1	-3%	-5%	6.5µM*	3.7µM*
CCN1C(=O)[C@H]2[C@@H](c3ccc(-c4ccc(Cl)c(Cl)c4)cc3)N3CCCC[C@@]3(C(=O)OC)[C@H]2C1=O	4%	-7%	6.5µM*	10µM*
CC(=N[C@@H]1CCCC[C@H]1N=C(C)c1ccccc1O)c1ccccc1O	3%	0%	-12%	0%
CCOC(=O)c1ccc2c(c1)N(Cc1cccc(C(F)(F)F)c1)C(=O)c1ccccc1S2(=O)=O	3%	-3%	16µM*	?
CCCCCOc1ccc(C(C)(O)C(CN2CCOCC2)c2ccccc2)cc1 (centres undefined)	/	1%	21µM*	?
Cc1cc(C)cc(NC(=O)Cn2cc(S(=O)(=O)NC(C)(C)C)c(S(=O)(=O)NC(C)(C)C)c2)c1	2%	3%	?	?
COc1cc(CN2C[C@@H](CO)O[C@@H](n3cnc4c(NC5CCCC5)ncnc43)C2)cc(OC)c1OC	/	2%	?	-7%
COc1cc(/C=C2\SC(=S)N(CCC(=O)Nc3ccccc3)C2=O)cc(OC)c1OC	2%	/	?	?
CC1(C(=O)NCc2ccccc2)Cc2c(-c3cccc(C(N)=O)c3)ccnc2O1 (centres undefined)	/	-5%	2.3µM*	3.3µM*
NNc1nc(Nc2ccccc2)nc(Nc2ccccc2)n1	-2%	/	?	16µM*
COc1ccc(-c2cc(C(=O)Oc3ccc([N+](=O)[O-])cc3)c3ccccc3n2)cc1	-3%	28µM*	?	?
Cn1c(CNC(=O)CCNC(=O)c2ccccc2F)cc(=O)n(C)c1=O	2%	-1%	18%	4%
O=[N+]([O-])c1ccc2c(c1)c(-c1ccccc1)nc1nncn12	-1%	/	7.3µM*	3%
